{
  "source": "PubChem BioAssay AID2685",
  "about": "(National Center for Advancing Translational Sciences (NCATS), 2010)",
  "note": "About 2,100 (0.66%) of roughly 320,000 compounds were called active. Roughly 53% stayed inconclusive and do not appear here. Calls come from the whole dose curve; as a rule, active = well fitted inhibition curve with a large enough effect in the signal ratio, with a control signal flat (not every such curve was filed as active); inconclusive = small, poorly fitted or top-dose-only effect, or effect the other way, or a change in a side signal; inactive = flat fitted curve, though single readings scatter; the % refers to the signal ratio. This excerpt belongs to a sample that is enriched for actives. Potency is the fitted concentration of half-maximal effect.",
  "data": [
    {"experiment": "qHTS Assay for Lipid Storage Modulators in Drosophila S3 Cells;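 for cell number change: cells counted by Cell Tracker Red CMTPX staining in the red channel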; for lipid storage change, negative = inhibition: % is set by controls: 0 for no effect and ±100 for the full control effect", "conditions": "BODIPY lipid droplet fluorescence, 18-24 h, cells fed with added oleic acid; cell number change: measured here: cell count max response; series mostly up to 46.1 µM; lipid storage change, negative = inhibition: at the top concentration", "procedure,_shortened": "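Drosophila S3 cells got compounds at several concentrations plus oleic acid (400 uM solution). Laser-scanning cytometry with 488 nm excitation read lipid droplets at 500-530 nm and cells at 575-640 nm. Percent activity was relative to 20 uM Triacsin C.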", "units": {"cell number change": "%"}, "values": [
      {"smiles": "Cc1cccc(N2CC(C(=O)Nc3ccccc3N3CCCC3)CC2=O)c1C", "note": "(stereo unspecified)", "lipid storage change, negative = inhibition": "29.9% (inactive)"},
      {"smiles": "O=c1c(Cl)c(NCc2ccccc2Cl)cnn1C12CC3CC(CC(C3)C1)C2", "Potency": "13 µM (active)", "cell number change": -8.24},
      {"smiles": "COc1cc(NC(=O)c2ccc(Br)cc2)c(OC)cc1NC(=O)c1ccccc1", "Potency": "18.4 µM (active)", "cell number change": -19.9},
      {"smiles": "CCc1cccc(OCC(=O)Nc2ccccc2N2CCCC2)c1", "outcome": "inactive", "cell number change": -24.4},
      {"smiles": "O=C(CN1C(=O)NC(Cc2ccccc2)C1=O)Nc1ccc(OC(F)(F)F)cc1", "note": "(stereo unspecified)", "Potency": "23.1 µM (active)", "cell number change": -11.8},
      {"smiles": "Cc1ccccc1S(=O)(=O)Cc1ccc(C(=O)NCCCN2CCCC2)o1", "lipid storage change, negative = inhibition": "1.07% (inactive)", "cell number change": 13.9},
      {"smiles": "O=C(CN1CCN(CC(=O)Nc2ccccc2C(F)(F)F)CC1)Nc1ccccc1F", "lipid storage change, negative = inhibition": "0.494% (inactive)"},
      {"smiles": "C[C@H](NC(N)=O)C(=O)Nc1ccc2c(c1)OCO2", "lipid storage change, negative = inhibition": "-4.55% (inactive)", "cell number change": -6.18},
      {"smiles": "CC(=O)CSc1ncnc2nc[nH]c12", "lipid storage change, negative = inhibition": "1.08% (inactive)"},
      {"smiles": "COc1cccc(C2/C(=C(/O)c3ccc(F)cc3)C(=O)C(=O)N2CCN(C)C)c1", "note": "(stereo unspecified)", "lipid storage change, negative = inhibition": "0.584% (inactive)", "cell number change": 5.93},
      {"smiles": "CCCS(=O)(=O)c1nc(S(=O)(=O)c2ccc(C)cc2)c(N2CC(C)OC(C)C2)s1", "note": "(stereo unspecified)", "Potency": "18.4 µM (active)", "cell number change": -24.5},
      {"smiles": "COc1ccccc1-n1c(SCC(=O)Nc2nnc(C)s2)nc2c(c1=O)SCC2", "lipid storage change, negative = inhibition": "0.949% (inactive)", "cell number change": 4.2},
      {"smiles": "COCCCN1C(=O)C(O)=C(C(=O)c2ccco2)C1c1ccccc1", "note": "(stereo unspecified)", "Potency": "3.66 µM (active)", "cell number change": -2.26},
      {"smiles": "CCOC(=O)c1cc(-c2ccccc2)n(Cc2cc(CC)no2)n1", "Potency": "18.4 µM (active)", "cell number change": -3.23},
      {"smiles": "CC(C)(C)C(=O)CC1(O)C(=O)N(Cc2ccc(Cl)cc2)c2ccccc21", "note": "(stereo unspecified)", "lipid storage change, negative = inhibition": "2% (inactive)", "cell number change": 7.61},
      {"smiles": "Cc1ccc2[nH]c3c(c2c1)CCN1C(=O)OC(C)(C)C31C", "note": "(stereo unspecified)", "outcome": "inactive", "cell number change": -17.1},
      {"smiles": "COC(=O)c1c(N)sc(C(=O)N2CCOCC2)c1C", "outcome": "inactive", "cell number change": 8.28},
      {"smiles": "COc1cc(C(=O)NCCC2=CCCCC2)ccc1OC1CCN(C(C)=O)CC1", "lipid storage change, negative = inhibition": "-13.8% (inactive)", "cell number change": 8.8},
      {"smiles": "O=C(CN(C(=O)c1csnn1)c1cccc(F)c1)NCc1ccc2c(c1)OCO2", "outcome": "inactive", "cell number change": 8.12},
      {"smiles": "CCOC(=O)C1Cc2ccccc2C(=O)O1", "note": "(stereo unspecified)", "lipid storage change, negative = inhibition": "-4.22% (inactive)", "cell number change": 3.62},
      {"smiles": "COC(=O)c1ccc(Cl)c(NC(=O)CN(c2ccccc2)S(=O)(=O)c2ccc(OC)cc2)c1", "lipid storage change, negative = inhibition": "-4.68% (inactive)", "cell number change": -1.49},
      {"smiles": "O=C(CC1SC(=Nc2ccc(OC(F)F)cc2)N(CCC2=CCCCC2)C1=O)Nc1ccccc1F", "note": "(stereo unspecified)", "lipid storage change, negative = inhibition": "9.36% (inactive)", "cell number change": -16.7},
      {"smiles": "O=C(Nc1ccccn1)c1onc2c1CCCC2", "lipid storage change, negative = inhibition": "0.434% (inactive)"},
      {"smiles": "Cc1cc(=O)[nH]c(SCC(=O)O)c1C#N", "lipid storage change, negative = inhibition": "18.1% (inactive)", "cell number change": -1.88},
      {"smiles": "O=C(Nc1cccc(OC(=O)c2ccc(Br)o2)c1)c1ccccc1", "lipid storage change, negative = inhibition": "4.19% (inactive)", "cell number change": 11.8},
      {"smiles": "O=C(/C=C\\c1ccc2c(c1)OCO2)CC1(O)C(=O)Nc2ccccc21", "note": "(stereo unspecified)", "lipid storage change, negative = inhibition": "4.36% (inactive)", "cell number change": 10.9},
      {"smiles": "COc1cc(N)c(Br)cc1C(=O)O", "lipid storage change, negative = inhibition": "9.6% (inactive)"},
      {"smiles": "COc1ccc(/C=C2\\N=C3CCCCCN3C2=O)cc1OC", "lipid storage change, negative = inhibition": "23.1% (inactive)", "cell number change": -0.0934},
      {"smiles": "COc1ccc(-n2c(=S)[nH]c3cc(C(=O)Nc4ccc(F)cc4)ccc3c2=O)c(OC)c1", "Potency": "16.4 µM (active)", "cell number change": 32.1},
      {"smiles": "Cc1nn2c(=O)cc(COC(=O)c3ccc(NC(=O)C(C)(C)C)cc3)nc2s1", "Potency": "3.66 µM (active)", "cell number change": 7.59},
      {"smiles": "CCOC(=O)C1CCN(C(=O)CCc2c(C)nc3c(-c4ccc(F)cc4)c(C)nn3c2C)CC1", "lipid storage change, negative = inhibition": "6.7% (inactive)", "cell number change": 9.15},
      {"smiles": "Cc1cc(NC(C)C)n2c(nc3ccccc32)c1C#N", "Potency": "16.4 µM (active)", "cell number change": -88.9},
      {"smiles": "CCOc1ccccc1N1C(=O)c2ccc(S(=O)(=O)c3ccc(C(=O)O)cc3)cc2C1=O", "lipid storage change, negative = inhibition": "25.3% (inactive)", "cell number change": 24.2},
      {"smiles": "O=C(c1ccco1)N1N=C(c2ccc3nccnc3c2)CC1c1ccccc1", "note": "(stereo unspecified)", "lipid storage change, negative = inhibition": "2.86% (inactive)", "cell number change": 13.8},
      {"smiles": "COCCCNC(=O)CCNS(=O)(=O)c1ccc(C)cc1", "lipid storage change, negative = inhibition": "8.63% (inactive)", "cell number change": 9.83},
      {"smiles": "COc1ccc(CCNC(=O)C2CC(c3ccccc3[N+](=O)[O-])=NO2)cc1", "note": "(stereo unspecified)", "lipid storage change, negative = inhibition": "5.21% (inactive)", "cell number change": 17.6},
      {"smiles": "COc1ccccc1Nc1ccc([N+](=O)[O-])cn1", "lipid storage change, negative = inhibition": "3.34% (inactive)", "cell number change": 25.6},
      {"smiles": "CCOc1ccc(OCC)c(NC(=O)CCNS(=O)(=O)c2cc(Br)cnc2N)c1", "Potency": "1.3 µM (active)", "cell number change": -2.69},
      {"smiles": "CCn1nc(NS(=O)(=O)c2ccc(F)cc2)c2cc3cccc(C)c3nc21", "outcome": "inactive", "cell number change": -26.3},
      {"smiles": "COCC(=O)Nc1ccc(Br)c(C)c1", "cell number change": 9.41, "lipid storage change, negative = inhibition": "14.1% [at 9.22 µM] (inactive)"},
      {"smiles": "Cc1cccc(N(C)S(=O)(=O)c2c[nH]c3ccc([N+](=O)[O-])cc23)c1", "Potency": "2.59 µM (active)", "cell number change": -6.19},
      {"smiles": "O=C(NCCc1cnn(-c2ccccc2)c1)c1cc(COc2c(F)cccc2F)on1", "lipid storage change, negative = inhibition": "15.2% (inactive)", "cell number change": 0.269},
      {"smiles": "O=C1[C@@H]2[C@H](C(=O)N1n1cnnc1)[C@H]1C=C[C@@H]2C1", "lipid storage change, negative = inhibition": "6.88% (inactive)", "cell number change": 1.74},
      {"smiles": "Cc1ccnc2nc(C(=O)OCC(=O)N(CC(C)C)C3CCS(=O)(=O)C3)nn12", "note": "(stereo unspecified)", "lipid storage change, negative = inhibition": "9.53% (inactive)", "cell number change": 2.08},
      {"smiles": "COc1ccc(OCC(=O)Nc2ccc(NC(=O)c3cccs3)c(OC)c2)cc1", "lipid storage change, negative = inhibition": "-5.31% (inactive)", "cell number change": 10.8},
      {"smiles": "CCn1cc(C(=O)NCCN(CC(C)C)CC(C)C)c(=O)c2cc(S(=O)(=O)N3CCOCC3)ccc21", "Potency": "7.31 µM (active)", "cell number change": 0.403},
      {"smiles": "CC(C)OP(=O)(OC(C)C)C(Nc1ccccc1)c1ccc2c(c1)OCO2", "note": "(stereo unspecified)", "outcome": "inactive", "cell number change": -17},
      {"smiles": "CN(C)CCCN(C(=O)c1ccc(S(=O)(=O)N2CCOCC2)cc1)c1nc2ccc(F)cc2s1", "lipid storage change, negative = inhibition": "-8.58% (inactive)", "cell number change": 15.4}
    ]}
  ]
}
